Test results published in PubChem BioAssay (NCI).
About 83,000 compounds went through this panel and 20% of them were active in at least one assay; those are over-represented in the sample as a whole.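 Percent growth is the endpoint: 0 to 100 indicates growth inhibition (40 means 60% inhibition), 0 means no net growth, and negative values indicate cell death.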 Unmarked numbers belong to inactive results. Calls of active or inactive are those of the source. How the source made its calls: active means growth percent below 10; inactive means the rest.

Assays:
Assay in all cases: NCI-60 one-dose screen, 48 h (100 = growth as untreated, 0 = no growth, -100 = all killed)
Conditions in all cases: 10 µM unless noted
NCI-H23 lung = system: NCI-H23 lung
NCI-H226 lung = system: NCI-H226 lung
NCI-H322M lung = system: NCI-H322M lung
HOP-62 NSCLC = system: HOP-62 NSCLC
NCI-H460 lung = system: NCI-H460 lung
HOP-92 NSCLC = system: HOP-92 NSCLC
NCI-H522 lung = system: NCI-H522 lung
A549/ATCC NSCLC = system: A549/ATCC NSCLC
786-0 renal = system: 786-0 renal
COLO 205 colon = system: COLO 205 colon

Structure (SMILES)	growth (NCI-H23 lung)	growth (NCI-H226 lung)	growth (NCI-H322M lung)	growth (HOP-62 NSCLC)	growth (NCI-H460 lung)	growth (HOP-92 NSCLC)	growth (NCI-H522 lung)	growth (A549/ATCC NSCLC)	growth (786-0 renal)	growth (COLO 205 colon)
O=C1/C(=C/c2ccc(Cl)cc2)CN(C(=O)CCN2CCC(=NO)CC2)C/C1=C\c1ccc(Cl)cc1	-57% (active)	-20.5% (active)	-75% (active)	-80.1% (active)	-67% (active)	-39.1% (active)	-92.1% (active)	2.34% (active)	-76.9% (active)	-83.9% (active)
COC(=O)c1cccc2c1N(C)c1c(cccc1C(=O)OC)CC2	104%	112%	111%	107%	117%	96.4%	96.1%	112%	108%	102%
C1=Cc2ccccc2N(c2nnc(-c3ccccc3)o2)c2ccccc21	103%	81.7%	92.2%	99.5%	49.8%	84.7%	92.8%	92.6%	100%	91.3%
O=S(=O)(c1ccc(OCCO)cc1)c1ccc(OCCO)cc1	106%	106%	91.8%	114%	104%	87.2%	82.7%	101%	112%	132%
Brc1ccc(-c2[nH]ncc2-c2c[nH]c3ccccc23)cc1	92.5%	92.8%	99.7%	111%	98.1%	63.2%	107%	93.6%	102%	109%
NC1=C(/C(N)=N/O)C(c2ccccc2)c2ccc3ccccc3c2O1 (stereo not given)	28.7%	1.84% (active)	40%	26.2%	1.37% (active)	29.8%	5.81% (active)	21.2%	29%	-5.32% (active)
Cc1ccc(-c2nc(C#N)c(S(=O)(=O)n3nc(-c4ccccc4)cc3N)o2)cc1	97.4%	78.3%	97.3%	87.6%	109%	89.1%	-12% (active)	94.4%	84%	-44.1% (active)
O=C(O)c1nc(-c2ccccc2)oc1N1CCOCC1	98%	103%	91.8%	97%	102%	84.6%	95.9%	100%	97.5%	102%
Cc1cc(C2=NNC(=O)Cc3cc4c(cc32)OCCO4)cc(C)c1N	44.2%	75.1%	44.9%	37.4%	17.6%	69%	-20.1% (active)	50.7%	32.5%	9.99% (active)
